Among the test systems are SK-MEL-2 melanoma; EKVX NSCLC; SN12C renal; UO-31 renal; TK-10 renal; ACHN renal; CAKI-1 renal; A498 renal; CCRF-CEM leukemia; MOLT-4 leukemia; SR leukemia; RPMI-8226 leukemia; OVCAR-8 ovarian; OVCAR-5 ovarian; OVCAR-4 ovarian; SK-OV-3 ovarian; IGROV1 ovarian; OVCAR-3 ovarian; HS 578T breast; NCI/ADR-RES ovarian.
Assay in all cases: NCI-60 one-dose screen, 48 h (100 = growth as untreated, 0 = no growth, -100 = all killed)
Holding throughout (details): 10 µM

Each structure is given as a SMILES string. About 83,000 compounds went through this panel and 20% of them were active in at least one assay; those are over-represented in the sample as a whole.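 Single-dose data. Exposure time 48 hours. Values below 10 considered active.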 A number with no mark means an inactive call. The source made the active and inactive calls.

In the case of `Brc1ccc2c(c1)-c1ccccc1C1=NCCN12`, the growth was -39.7% (active) in the assay on SK-MEL-2 melanoma; -2.72% (active) in the assay on EKVX NSCLC; -7.57% (active) with SN12C renal; -16.6% (active) with UO-31 renal; -12.5% (active) in the assay on TK-10 renal; -22.2% (active) with ACHN renal. Moreover, the growth was -5.84% (active) with CAKI-1 renal; -75.7% (active) in the assay with A498 renal; -12% (active) with CCRF-CEM leukemia; -7.7% (active) with MOLT-4 leukemia; -0.353% (active) in the assay on SR leukemia; 1.99% (active) with RPMI-8226 leukemia. The growth in the assay on OVCAR-8 ovarian was -11.3% (active); in the assay on OVCAR-5 ovarian it was -8.25% (active); in the assay with OVCAR-4 ovarian, 0.91% (active); with SK-OV-3 ovarian, -3.44% (active); in the assay with IGROV1 ovarian, 27.1%; in the assay with OVCAR-3 ovarian, -32.7% (active). The figures for the growth in the assay with HS 578T breast and in the assay with NCI/ADR-RES ovarian were 37% and -18% (active), respectively.
For the molecule `OCC1OC(n2ccc3c(NO)ncnc32)C(O)C1O` (stereo not given), the growth was -78.6% (active) in the assay on SK-MEL-2 melanoma; -15.3% (active) in the assay on EKVX NSCLC; -27.2% (active) with SN12C renal; -25% (active) in the assay on UO-31 renal; -15.1% (active) in the assay on TK-10 renal; -15.3% (active) with ACHN renal. For the same molecule, the growth in the assay on CAKI-1 renal is 1.77% (active); with A498 renal it was -51.1% (active); in the assay on CCRF-CEM leukemia, -8.6% (active); in the assay on MOLT-4 leukemia, -32.9% (active); with SR leukemia, -30.2% (active); in the assay on RPMI-8226 leukemia, -21.7% (active). Also, the growth is -32.5% (active) in the assay with OVCAR-8 ovarian; -3.92% (active) with OVCAR-5 ovarian; -5.14% (active) with OVCAR-4 ovarian; 1.15% (active) in the assay on SK-OV-3 ovarian; -32.1% (active) in the assay with IGROV1 ovarian; -31.7% (active) in the assay on OVCAR-3 ovarian. Further, the growth was -11% (active) in the assay with HS 578T breast and -53.5% (active) in the assay on NCI/ADR-RES ovarian.
`CC(C)(C)OC(=O)CC(S(=O)(=O)c1ccccc1)S(=O)(=O)c1ccccc1`: the growth in the assay on SK-MEL-2 melanoma was 114%; in the assay with EKVX NSCLC, 112%; in the assay on SN12C renal, 96.1%; with UO-31 renal it was 61.4%; in the assay on TK-10 renal, 21.4%; with ACHN renal it was 17.8%. Further, the growth in the assay with CAKI-1 renal was 90.6%; with A498 renal, 102%; in the assay on CCRF-CEM leukemia, 46.9%; with MOLT-4 leukemia, 82.7%; in the assay with SR leukemia it was 77.9%; in the assay on RPMI-8226 leukemia, 99.3%. For the same molecule, the growth was 101% in the assay with OVCAR-8 ovarian; 98.8% in the assay with OVCAR-5 ovarian; 107% with OVCAR-4 ovarian; 101% with SK-OV-3 ovarian; 114% in the assay with IGROV1 ovarian; 48.3% in the assay on OVCAR-3 ovarian. Further, the values for the growth with HS 578T breast and in the assay with NCI/ADR-RES ovarian were 102% and 107%, respectively.
`CCCN1CN2C(=O)N3CN(CCC)CN4C(=S)N(C1)C2C34` (stereo not given): the growth in the assay on SK-MEL-2 melanoma was 102%; in the assay with EKVX NSCLC, 95.2%; with SN12C renal, 100%; in the assay with UO-31 renal it was 94.6%; in the assay with TK-10 renal, 93.2%; with ACHN renal, 94.4%. Also, the growth was 90.4% in the assay on CAKI-1 renal; 108% in the assay with A498 renal; 94.9% in the assay with CCRF-CEM leukemia; 103% in the assay on MOLT-4 leukemia; 79.3% in the assay on SR leukemia; 105% in the assay on RPMI-8226 leukemia. Besides, the growth with OVCAR-8 ovarian was 108%; with OVCAR-5 ovarian, 95.2%; with OVCAR-4 ovarian it was 103%; in the assay on SK-OV-3 ovarian, 86.1%; with IGROV1 ovarian it was 99.3%; in the assay on OVCAR-3 ovarian it was 103%. The figures for the growth in the assay with HS 578T breast and with NCI/ADR-RES ovarian were 113% and 103%, respectively.
Consider `COc1ccc(NC(=O)C2CC3C=CC2C3)c([N+](=O)[O-])c1` (stereo not given), for which the growth is 104% in the assay on SK-MEL-2 melanoma; 101% in the assay on EKVX NSCLC; 91.6% with SN12C renal; 92.4% in the assay on UO-31 renal; 109% in the assay on TK-10 renal; 98.4% in the assay on ACHN renal. Moreover, the growth with CAKI-1 renal was 92.6%; in the assay with A498 renal it was 103%; in the assay with CCRF-CEM leukemia it was 95.6%; in the assay on MOLT-4 leukemia, 86.8%; in the assay with SR leukemia, 85.4%; with RPMI-8226 leukemia it was 104%. Also, the growth with OVCAR-8 ovarian is 101%; in the assay with OVCAR-5 ovarian it was 96.5%; in the assay on OVCAR-4 ovarian, 92.7%; in the assay with SK-OV-3 ovarian, 102%; in the assay with IGROV1 ovarian, 108%; in the assay with OVCAR-3 ovarian, 99.4%. Also, the growth in the assay on HS 578T breast is 95.4%; with NCI/ADR-RES ovarian it was 97.6%.
In the case of `CN1C(=O)C2(Nc3cc(Cl)ccc3S2)c2cc(Cl)ccc21` (stereo not given), the growth was 108% with SK-MEL-2 melanoma; 79.2% in the assay on EKVX NSCLC; 82.2% in the assay on SN12C renal; 56.9% in the assay on UO-31 renal; 125% in the assay on TK-10 renal; 92.3% in the assay with ACHN renal. The growth was 82.2% with CAKI-1 renal; 73% with A498 renal; 71.6% in the assay with CCRF-CEM leukemia; 82.5% in the assay with MOLT-4 leukemia; 70.6% in the assay with SR leukemia; 80.4% with RPMI-8226 leukemia. The growth in the assay on OVCAR-8 ovarian was 97.4%; with OVCAR-5 ovarian it was 107%; in the assay with OVCAR-4 ovarian, 70.3%; in the assay on SK-OV-3 ovarian it was 96.1%; in the assay with IGROV1 ovarian it was 102%; in the assay on OVCAR-3 ovarian, 95.9%. In addition, the growth was 91.1% in the assay with HS 578T breast and 93.6% in the assay with NCI/ADR-RES ovarian.
For the molecule `CCOC(=O)C1=CSC2=NC3=C(CCC/C3=C\c3cc(OC)c(OC)c(OC)c3)C(c3cc(OC)c(OC)c(OC)c3)N12` (stereo not given), the growth is 106% in the assay with SK-MEL-2 melanoma; 95.1% in the assay with EKVX NSCLC; 54.4% with SN12C renal; 69.9% with UO-31 renal; 84.7% with TK-10 renal; 45.9% in the assay with ACHN renal. The growth in the assay on CAKI-1 renal is 66.3%; in the assay on A498 renal, 78.4%; in the assay with CCRF-CEM leukemia, 16.8%; in the assay with MOLT-4 leukemia, 52.7%; in the assay with SR leukemia, 31.2%; in the assay on RPMI-8226 leukemia it was 22.4%. The growth with OVCAR-8 ovarian is 13.5%; in the assay on OVCAR-5 ovarian it was 75.7%; in the assay with OVCAR-4 ovarian, 72.3%; in the assay on SK-OV-3 ovarian, 102%; in the assay with IGROV1 ovarian it was 89.7%; with OVCAR-3 ovarian, 57.1%. Further, the growth was 46.8% with HS 578T breast and 3.63% (active) with NCI/ADR-RES ovarian.
In the case of `O=C(Nc1cc(Cl)cc2c1-c1ccc(Cl)cc1C2O)C(Cl)Cl` (stereo not given), the growth in the assay on SK-MEL-2 melanoma was 110%; in the assay with EKVX NSCLC it was 69%; in the assay with SN12C renal it was 82.2%; in the assay on UO-31 renal it was 74%; in the assay with TK-10 renal, 118%; with ACHN renal, 61.9%. The growth is 67.5% with CAKI-1 renal; 74.4% with A498 renal; 69.1% in the assay on CCRF-CEM leukemia; 78.8% in the assay with MOLT-4 leukemia; 82.3% in the assay on SR leukemia; 65% in the assay with RPMI-8226 leukemia. Also, the growth with OVCAR-8 ovarian was 86.5%; in the assay on OVCAR-5 ovarian it was 94.8%; with OVCAR-4 ovarian it was 62.9%; with SK-OV-3 ovarian it was 102%; with IGROV1 ovarian, 73.2%; in the assay with OVCAR-3 ovarian, 97.3%. Besides, the growth with HS 578T breast was 78.8%; with NCI/ADR-RES ovarian it was 83.5%.

The values are drawn from PubChem BioAssay (NCI).
